KLK7 zymogen act = activators of human kallikrein-7 zymogen; purified proKLK7, EDANS-DABCYL substrate fluorescence; 100% is mature enzyme control, 0% vehicle; activation, % at 7 µM; 0.9% of 370,000 active;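 active = activation above the mean of all tested compounds plus 3 SD, computed per campaign excluding outliers beyond control limits, cut at about 13% in these data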
Target sequence (P49862 whole entry, looked up): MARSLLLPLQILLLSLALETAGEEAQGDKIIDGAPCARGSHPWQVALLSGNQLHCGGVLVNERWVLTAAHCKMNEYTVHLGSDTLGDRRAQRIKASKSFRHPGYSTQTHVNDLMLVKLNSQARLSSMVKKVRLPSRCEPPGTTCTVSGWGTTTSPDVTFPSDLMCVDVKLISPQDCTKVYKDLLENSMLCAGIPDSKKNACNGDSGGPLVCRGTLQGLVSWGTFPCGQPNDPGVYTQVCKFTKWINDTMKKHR
ADAM17 inh = inhibitors of human ADAM17 | inhibition, % at 6.95 µM | 0.83% of 370,000 active | recombinant ADAM17, EDANS/DABCYL FRET peptide cleavage | AID 720648;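 active = inhibition above the mean of compounds lying between control limits plus 3 SD, set per campaign, cut at about 8.5% in these data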;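 also: 0% = DMSO-only wells as the low control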
FGF22 binding = binders of recombinant human FGF22 by thermal shift | Q9HCT0 | SYPRO orange fluorescence; percent of sucrose octasulfate shift, DMSO zero | activity (Tm shift, normalised), % at 9.99 µM | 1.5% of 340,000 active | AID 651658;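 active = mean Tm shift, scaled 0 neutral to 100 positive control, at about 1.3% or above, every replicate too, limit read from the data; inconclusive = no clear call, values can overlap the other calls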
Target sequence (Q9HCT0 whole entry, looked up): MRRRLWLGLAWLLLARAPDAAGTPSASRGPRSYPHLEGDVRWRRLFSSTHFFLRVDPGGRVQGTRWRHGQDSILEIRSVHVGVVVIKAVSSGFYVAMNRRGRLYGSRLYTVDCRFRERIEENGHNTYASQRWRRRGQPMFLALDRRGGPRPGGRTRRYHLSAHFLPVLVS
ADAM10 inh = ADAM10 inhibition, QFRET primary screen; 0.62% of 370,000 active; inhibition, % at 7 µM; O14672; recombinant ADAM10, EDANS/DABCYL FRET peptide cleavage, 3 h; AID 720582;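 active = inhibition above a per-campaign cutoff equal to the mean of compounds falling between control-based bounds plus 3 SD, cut at about 20% in these data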;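 also: 0% = DMSO wells while the 100% control is not disclosed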
Ecoli rRNA inh = inhibitors of bacterial rRNA selective over humanized ribosomes; 1.6% of 350,000 active; E. coli WT GFP vs humanized-ribosome RFP mutants, fluorescence, 24 h; stronger effect = lower value; DMSO median 0, no signal -100; GFP signal change (wild-type ribosome), % (no concentration beside the values);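 active = significant combined selectivity score with lowered wild-type GFP, culture density cut under 30%, mutant RFP and density less affected; inactive = any of these conditions unmet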
AID977621 = growth inhibition of wild-type GFP E. coli, dose response, H69 mutant RFP, cherry-pick; shares compounds with Ecoli rRNA inh; E. coli wild-type GFP strain growth, fluorescence, 24 h; 1,900 tested, under 10 active; activity change, negative = inhibition at 50 µM;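 active = Wild-type ribosome reporter drop at least double the humanized mutant ribosome reporter drop, growth loss under a set limit; inconclusive = no clear call, values can overlap the other calls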;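 also: wild-type GFP and H69 mutant RFP strains grown together 50/50 in each well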
AID977628 = E. coli growth inhibition, wild-type GFP versus h24 humanized RFP strain, dose response, h24 mutant RFP vs wild-type GFP, cherry-pick; shares compounds with Ecoli rRNA inh; E. coli WT GFP strain growth, fluorescence, 24 h; activity change, negative = inhibition at 50 µM; 1,900 tested, under 10 active;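 active = compound lowering the normal-ribosome reporter at least twice as much as the humanized-ribosome reporter, growth loss under a set limit; inconclusive = no clear call, values can overlap the other calls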;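 also: wild-type GFP and h24 humanized RFP strains co-cultured 1 to 1 per well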
Numbers without * were called inactive; i = inactive; u = inconclusive; x = no result shown. Most compounds without a hit are left out; they make up all but 3.8% or so of the library.

SMILES	KLK7 zymogen act	ADAM17 inh	FGF22 binding	ADAM10 inh	Ecoli rRNA inh	AID977621	AID977628
CCc1cccc(NC(=O)c2ccc3c(=O)n4c(nc3c2)CCCCC4)c1	-1	-3	0	-3	-19*	-14	-5.3
C[C@H](NC(=O)C[C@H]1CC[C@@H](NC(=O)Nc2ccc3c(c2)OCO3)[C@@H](CO)O1)c1ccccc1	x	x	0	x	-1	x	x
COc1ccc(CSc2nc3ccccc3c(=O)n2CCCN2CCOCC2)cc1F	0	3	0	2	-28*	-4.5	-18
CN1OC[C@@H]2CN(C(=O)c3ccco3)[C@H](c3ccc(-c4ccc(C#N)cc4)cc3)C[C@@H]21	1	0	0	2	-19*	-5.4	-4.7
COC(=O)C[C@@H]1CC[C@@H]2[C@H](COC[C@@H](O)CN2S(=O)(=O)c2ccccc2C)O1	x	x	0	x	1	x	x
C[C@@H]1CC=CCCNC(=O)[C@@H](C)N(C)C(=O)c2ccccc2O1 (mixture of isomers)	x	x	x	x	4	x	x
O=C(CCN1CCCCC1)NCC[C@H]1CC[C@@H](NC(=O)C2CCCC2)[C@@H](CO)O1	x	x	0	x	-2	x	x
Cc1noc(C)c1NC(=O)N(C)C[C@@H]1OCCCC[C@H](C)Oc2ccc(NC(=O)C3CCCCC3)cc2C(=O)N([C@@H](C)CO)C[C@@H]1C	x	x	0	x	1	x	x
CN(C(=O)COc1ccccc1C(=O)NCCOc1ccccc1)c1ccccc1	0	3	0	-16	-19*	-9.1	x
Cc1ccccc1-n1ncc2c1CC(C)(C)CC2NC(=O)CCN1Cc2ccccc2C1=O (centres undefined)	0	-3	0	-1	-24*	-11	x
Cc1cc(NC(=O)c2cccc(Oc3ccccc3)c2)n[nH]1	0	4	0	15	-22*	x	u
COc1ccc(OC)c(NC(=O)COc2ccc(S(=O)(=O)NC(C)C)cc2)c1	0	-2	x	4	-23*	-11	-12
C[C@@H]1CN([C@@H](C)CO)S(=O)(=O)c2ccc(C#C[C@@H](C)O)cc2O[C@@H]1CN(C)Cc1ccc(-c2ccccc2)cc1	x	x	-1	x	0	x	x
C[C@H](CO)N1C[C@H](C)[C@@H](CN(C)Cc2ccc3c(c2)OCO3)Oc2c(NC(=O)CCC(F)(F)F)cccc2C1=O	x	x	x	x	-13	x	x
Cc1ccn2cc(-c3cccc(NC(=O)c4cccs4)c3)nc2c1	0	-5	0	2	-36*	-5.4	-13
Cc1cccc(-c2ccc([C@@H]3[C@@H](CO)N4CCCCN(S(=O)(=O)c5ccccc5C)C[C@H]34)cc2)c1	x	x	0	x	-30	-5	-4.3
Cc1cccc(OCc2nc(C#N)c(N3CCCC3)o2)c1	0	-6	0	-5	-25*	-1.6	3.7
c1cc2cc(-c3c(-c4ccc5c(c4)OCO5)noc3-c3ccsc3)ccc2[nH]1	-1	8	0	15	-13*	-10	-9.6
Cc1ccc(-n2nc(C)c3c(C)c(CCC(=O)O)c(C)nc32)cc1C	1	-38	0	-254	-26*	-15	x
COc1ccc(-c2cn3cccnc3n2)cc1NC(=O)CC(C)C	4	-105	x	-331	x	x	x
Cc1cc(SCC(=O)OCC(=O)NCC2CCCO2)c(C)cc1Br (centres undefined)	0	3	0	3	-25*	-17	x
C[C@@H]1CCCCO[C@@H](CN(C)C(=O)Nc2cccc3ccccc23)[C@H](C)CN([C@H](C)CO)C(=O)c2cc(NC(=O)Nc3ccc4c(c3)OCO4)ccc2O1	x	x	-1	x	0	x	x
O=C(c1ccc2c(c1)CCN2S(=O)(=O)c1ccccc1)N1CCN(c2ccccc2)CC1	0	-2	0	-2	-26*	x	u
CN(C)CCNC(C(=O)Nc1cccc(C(F)(F)F)c1)c1ccccc1 (centres undefined)	0	-1	0	-10	14	x	x
CC(=O)N(C)C[C@H]1Oc2cc(C#CC(C)(C)O)ccc2S(=O)(=O)N([C@H](C)CO)C[C@@H]1C	x	x	0	x	4	x	x
SMILES	KLK7 zymogen act	ADAM17 inh	FGF22 binding	ADAM10 inh	Ecoli rRNA inh	AID977621	AID977628
CC(=O)N1CCN(c2nc(-c3cccs3)nc3ccccc23)CC1	1	-2	0	5	-24*	-2.9	x
COc1ccc2c3c([nH]c2c1)[C@H](CO)N(C(=O)NC(C)C)CC31CCN(C(=O)c2cccnc2)CC1	x	x	0	x	2	x	x
CCc1ccn2cc(-c3ccc4c(c3)OCO4)nc2c1	7	-184	0	-454	-26*	-0.58	x
O=C(C[C@@H]1C=C[C@H](NC(=O)c2cccnc2)[C@@H](CO)O1)NCc1ccc(Cl)c(Cl)c1	x	x	0	x	0	x	x
CCCNC(=O)c1noc2c1CCc1cc(OC)ccc1-2	1	-5	0	-1	-28*	u	x
O=C(Cc1cccc(NC(=O)C2CCN(C(=O)CCc3ccccc3)CC2)c1)Nc1cccc(C(=O)N2CCCC2)c1	0	-2	0	-3	-19*	-23	x
CSc1ccccc1NC(=O)CN(c1cccc(C)c1)S(C)(=O)=O	0	5	0	2	-20*	-13	x
O=C(CN(c1ccc(F)cc1)S(=O)(=O)c1ccccc1)Nc1ccccc1C(=O)O	0	4	43*	8	-27*	-13	x
COc1ccc(OC2C(=O)N(Cc3ccc4c(c3)OCO4)C2c2sccc2C)cc1 (centres undefined)	0	2	0	9	-22*	-13	x
CS(=O)(=O)N1CCc2cc(C(=O)N3CCN(c4ccccc4)CC3)ccc21	0	1	0	-7	2	x	x
C[C@@H]1CN([C@@H](C)CO)C(=O)c2cccc(NC(=O)c3nc4ccccc4s3)c2O[C@H]1CN(C)Cc1ccc2c(c1)OCO2	x	x	0	x	-2	x	x
COc1ccccc1NC(=O)COC(=O)Cc1c[nH]c2ccccc12	1	-4	0	-8	-17*	4.4	-4.5
COc1cccc(C(=O)Nc2nnc(S(=O)(=O)N(C)Cc3ccccc3)s2)c1	1	-3	0	-7	-23*	-17	-18
C[C@@H]1CCCCO[C@@H](CN(C)C(=O)C2CCCCC2)[C@@H](C)CN([C@@H](C)CO)C(=O)c2cc(NC(=O)c3ccccc3)ccc2O1	x	x	0	x	0	x	x
COc1ccc(-n2c(CNC(=O)COc3ccc(Cl)cc3)n[nH]c2=S)cc1	0	2	0	-1	5	x	x
C[C@@H]1CN([C@@H](C)CO)C(=O)c2cc(NC(=O)Nc3cccc4ccccc34)ccc2O[C@@H](C)CCCCO[C@H]1CN(C)C(=O)CCCN(C)C	x	x	0	x	1	x	u
CCOc1ccc(/C=N/O)cc1	-1	-2	x	-7	x	x	x
O=C(O)CC1(CC(=O)Nc2ccc3sccc3c2)CCCCC1	0	-2	0	-10	-26*	5.9	-11

Bioassay records deposited in PubChem BioAssay by several laboratories.
